# Records with an inconclusive call do not appear. The source made the active and inactive calls. How the source made its calls: active means hit-call score of the fitted dose curve at least 0.9, where 1 is the maximum; inconclusive means response in the unintended direction; inactive means score below 0.9.
# Molecular target: human Vascular Endothelial Growth Factor Receptor 2 (VEGFR2), KDR (gene 3791) (UniProt P35968)
# Assay: NVS_ENZ_hVEGFR2: NovaScreen (NVS) Enzymatic Assay for human Vascular Endothelial Growth Factor Receptor 2 (VEGFR2) (AID 2283230)
# Method: NVS_ENZ_hVEGFR2 is a biochemical, single-readout assay that uses extracted gene-proteins in a cell-free assay. Measurements were taken 1 hour after chemical dosing in a 384-well plate.NVS_ENZ_hVEGFR2 is one of one assay component(s) measured or calculated from the NVS_ENZ_hVEGFR2 assay. It is designed to make measurements of enzyme activity, a form of enzyme reporter, as detected with fluorescence intensity signals by Fluorescence and electrophoretic mobility shift technology.Data from the assay component NVS_ENZ_hVEGFR2 was analyzed into 1 assay endpoint. This assay endpoint, NVS_ENZ_hVEGFR2, was analyzed in the positive analysis fitting direction relative to DMSO as the negative control and baseline of activity. Using a type of enzyme reporter, loss-of-signal activity can be used to understand changes in the enzymatic activity as they relate to the gene KDR. Furthermore, this assay endpoint can be referred to as a primary readout, because this assay has produced multiple assay endpoints where this one serves a enzymatic activity function. To generalize the intended target to other relatable targets, this assay endpoint is annotated to the kinase intended target family, where the subfamily is receptor tyrosine kinase.
# Binding assays used specific radioligands (tritiated, iodinated) with non-radioactive competitive displacement ligands in agonist or antagonist protocols (as indicated) and various reference compounds and inhibitors to titrate specific binding to receptors and transporters. Most enzyme assays (CYPs, kinases, phosphatases, proteases, HDACs) used recombinant protein and specific substrates (fluorescence mostly, some colorimetric and radioactive) and inhibitors, followed by a biochemical separation of substrate and product. All assays for the biochemical HTS were initially run in duplicate at a single concentration (10 uM for CYP450 assays and 25 uM for all others). Assay-chemical combinations meeting a pre-defined threshold (e.g., 30% inhibition and other criteria defined below) were then run in singleton concentration-response format with maximum concentration of 20 uM for CYPs and 50 uM for all others. Each assay was run with positive and negative controls, and concurrent controls on every plate. The follow-up (secondary) screen tested active chemical-pairs in concentration series, as well as a few additional assays not tested in the primary screen, some selected negative inactives, and several cases re-run in the concentration series for confirmatory purposes.
# Sequence of human Vascular Endothelial Growth Factor Receptor 2 (VEGFR2), KDR (gene 3791) (P35968 whole entry, looked up): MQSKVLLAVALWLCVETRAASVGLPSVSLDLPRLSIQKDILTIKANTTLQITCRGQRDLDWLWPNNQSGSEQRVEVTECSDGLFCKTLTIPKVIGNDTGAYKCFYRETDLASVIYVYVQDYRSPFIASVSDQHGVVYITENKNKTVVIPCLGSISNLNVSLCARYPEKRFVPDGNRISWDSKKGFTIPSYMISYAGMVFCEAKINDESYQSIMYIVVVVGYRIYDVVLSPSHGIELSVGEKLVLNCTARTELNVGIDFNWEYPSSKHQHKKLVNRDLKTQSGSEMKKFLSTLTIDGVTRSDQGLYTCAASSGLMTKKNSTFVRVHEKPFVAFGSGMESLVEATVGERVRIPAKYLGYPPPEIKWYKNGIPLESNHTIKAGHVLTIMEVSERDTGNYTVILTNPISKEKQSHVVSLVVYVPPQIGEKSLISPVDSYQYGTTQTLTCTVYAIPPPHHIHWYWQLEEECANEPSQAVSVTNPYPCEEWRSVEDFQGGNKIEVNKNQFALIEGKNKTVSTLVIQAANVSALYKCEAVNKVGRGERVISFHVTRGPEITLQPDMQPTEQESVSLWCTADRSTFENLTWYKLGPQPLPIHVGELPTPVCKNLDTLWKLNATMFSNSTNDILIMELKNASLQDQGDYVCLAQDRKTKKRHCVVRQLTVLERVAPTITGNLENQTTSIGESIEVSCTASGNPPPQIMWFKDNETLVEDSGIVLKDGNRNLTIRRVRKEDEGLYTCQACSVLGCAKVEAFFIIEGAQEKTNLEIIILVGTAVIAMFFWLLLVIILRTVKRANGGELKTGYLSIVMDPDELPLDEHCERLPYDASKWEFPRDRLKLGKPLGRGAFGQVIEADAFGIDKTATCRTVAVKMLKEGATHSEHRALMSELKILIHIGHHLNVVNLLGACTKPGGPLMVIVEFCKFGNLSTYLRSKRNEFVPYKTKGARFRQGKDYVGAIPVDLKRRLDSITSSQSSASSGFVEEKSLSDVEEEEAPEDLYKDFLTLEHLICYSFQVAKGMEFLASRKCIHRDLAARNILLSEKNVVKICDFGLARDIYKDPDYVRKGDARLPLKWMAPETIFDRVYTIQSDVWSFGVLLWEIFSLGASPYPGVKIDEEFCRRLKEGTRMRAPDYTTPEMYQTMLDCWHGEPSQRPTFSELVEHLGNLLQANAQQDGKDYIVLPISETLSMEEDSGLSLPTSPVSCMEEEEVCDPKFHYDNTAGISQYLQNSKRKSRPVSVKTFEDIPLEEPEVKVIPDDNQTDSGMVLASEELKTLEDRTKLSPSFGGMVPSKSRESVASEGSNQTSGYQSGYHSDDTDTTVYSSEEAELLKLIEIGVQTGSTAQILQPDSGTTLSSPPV
Structure (SMILES),outcome,AC50
COc1ccc2sc(C(=O)Nc3nnn[nH]3)c(OC(C)C)c2c1,inactive,–
CCOCCOCCOCCO,inactive,–
CN(C)c1ccc(N=NS(=O)(=O)O)cc1,inactive,–
CC(C)=CCC/C(C)=C\CO,inactive,–
O=C(O)c1cc(N=Nc2ccc(S(=O)(=O)Nc3ccccn3)cc2)ccc1O,inactive,–
CC[C@H](C)C(=O)O[C@H]1C[C@@H](C)C=C2C=C[C@H](C)[C@H](CC[C@@H]3C[C@@H](O)CC(=O)O3)[C@H]21,inactive,–
On1ccccc1=S,inactive,–
CCOc1cccc(-n2cc(C(=O)N3CCN(c4cc(C(=O)O)c5ccccc5c4)CC3)nc2-c2ccc(C)cc2)c1,inactive,–
CCOC(=O)COc1ccc2c(c1)CC(NCC(O)c1cccc(Cl)c1)CC2 (stereo unspecified),inactive,–
C=CC(=C)CCC=C(C)C,inactive,–
COc1cccc(-c2ccc(/C=C\CN3CCCCCC3)cc2Cl)c1,inactive,–
CCC(C)(C)C(=O)O[C@H]1C[C@@H](C)C=C2C=C[C@H](C)[C@H](CC[C@@H]3C[C@@H](O)CC(=O)O3)[C@H]21,inactive,–
CCCCCCCCCCCCCCCO,inactive,–
Cn1c(=O)cc(Oc2ccc(F)cc2F)c2cnc(NCC(C)(C)O)nc21,inactive,–
Cc1ccc(N)cc1O,inactive,–
Fc1ccccc1[C@@H](F)COC1CCC(Nc2ncnc3[nH]ncc23)CC1 (stereo partly specified),–,213 nM (active)

# Reference: PubChem BioAssay (EPA / NIEHS)
